Source: PubChem BioAssay (several laboratories)
Compounds with a hit are over-represented: about 2.3% of the library has one in this group of screens.
Mcl1 Bid PPI: Mcl-1/Bid binding inhibitors, primary screen, biochemical, TR-FRET, 1536-well; TR-FRET Mcl-1/Bid-Dy647 peptide binding; Induced myeloid leukemia cell differentiation protein Mcl-1 (Homo sapiens), Q07820; hit rate 0.97% among 220,000; inhibition, % at 21.7 µM;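 active means compounds that cut the binding signal by more than half at the single screening dose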;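 further: His-tagged Mcl-1 with europium anti-His antibody binding Bid BH3 peptide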
Target sequence (Q07820 whole entry, looked up): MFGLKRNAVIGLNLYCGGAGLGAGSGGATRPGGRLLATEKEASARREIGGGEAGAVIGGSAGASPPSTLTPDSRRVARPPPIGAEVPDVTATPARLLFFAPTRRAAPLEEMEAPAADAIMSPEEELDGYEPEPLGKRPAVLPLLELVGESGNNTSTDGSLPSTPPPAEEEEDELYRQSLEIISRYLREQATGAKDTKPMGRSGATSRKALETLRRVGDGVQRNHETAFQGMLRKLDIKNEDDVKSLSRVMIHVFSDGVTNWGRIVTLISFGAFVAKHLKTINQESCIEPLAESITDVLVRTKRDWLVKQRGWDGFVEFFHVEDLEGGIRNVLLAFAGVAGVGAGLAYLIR
MCL1 BIM primary: inhibitors of MCL1 binding to BIM-BH3, primary screen, biochemical, fluorescence polarization | Induced myeloid leukemia cell differentiation protein Mcl-1 (Homo sapiens), Q07820 | hit rate 0.68% among 320,000 | GST-MCL1 / FITC-Bim-BH3 fluorescence polarization | inhibition, % at 10.9 µM | AID 2057, 2009;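 active means inhibition above the mean inhibition of all tested compounds plus 3 SD, set per campaign, cut at about 40% in these data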;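 further: higher means more loss of mP so more displacement of Bim peptide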
Mcl1 Noxa PPI: Mcl-1/Noxa binding inhibitors, primary screen, biochemical, TR-FRET, 1536-well | TR-FRET Mcl-1/Noxa peptide binding, 2 h | hit rate 1.5% among 220,000 | inhibition, % at 21.7 µM | Induced myeloid leukemia cell differentiation protein Mcl-1 (Homo sapiens), Q07820;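 active means compounds that cut the protein-peptide binding signal by more than 50% relative to plate controls in a single-dose test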;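 further: His-tagged Mcl-1 with rhodamine Noxa BH3 peptide and terbium anti-His antibody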
GLD-1 TGE inh: GLD-1/TGE RNA complex disruptors, primary screen, biochemical, fluorescence polarization; Female germline-specific tumor suppressor gld-1 (Caenorhabditis elegans), Q17339; purified GLD-1 + fluorescein TGE RNA; inhibition, % at 5.96 µM; hit rate 0.44% among 320,000;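 active means percent inhibition above a per-plate cutoff, the plate mean of test compounds plus 3 SD, cut at about 30% in these data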
BCLXL inh: inhibitors of human Bcl-xL, primary screen, biochemical, fluorescence polarization, HTS; Bcl-2-like protein 1 (Homo sapiens), Q07817; GST-Bcl-xL / FITC-Bim BH3 peptide fluorescence polarization; inhibition, % at 10.9 µM; hit rate 0.7% among 320,000;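 active means inhibition above the mean of all tested compounds plus 3 SD, cutoff set per campaign, cut at about 30% in these data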;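 further: inhibitors lower millipolarization by displacing the labeled peptide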
Target sequence (Q07817 whole entry, looked up): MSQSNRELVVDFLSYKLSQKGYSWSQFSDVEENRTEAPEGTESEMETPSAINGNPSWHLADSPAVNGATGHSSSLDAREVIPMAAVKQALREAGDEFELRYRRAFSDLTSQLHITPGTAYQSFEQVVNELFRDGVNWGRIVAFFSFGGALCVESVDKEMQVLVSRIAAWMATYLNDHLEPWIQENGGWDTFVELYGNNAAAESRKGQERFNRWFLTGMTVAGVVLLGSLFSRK
Bim-Mcl-1: inhibitors of Bim peptide binding to Mcl-1, primary screen, biochemical, bead-based flow cytometry, multiplex; Induced myeloid leukemia cell differentiation protein Mcl-1 (Homo sapiens), Q07820; Bim peptide-Mcl-1 binding; inhibition, % at 10 µM; hit rate 0.1% among 190,000; AID 1009, 2008; in the data active means inhibition above about 40%
Hits are given with their value; i = inactive; nt = not tested or not shown.

SMILES | Mcl1 Bid PPI | MCL1 BIM primary | Mcl1 Noxa PPI | GLD-1 TGE inh | BCLXL inh | Bim-Mcl-1
CN(CC(=O)Nc1cccnc1)S(=O)(=O)c1ccccc1 | 64 | i | i | i | i | i
COc1ccc(NS(=O)(=O)c2ccc(NC(=S)NC(=O)/C=C/c3ccccc3)cc2)nn1 | i | i | 58 | i | i | i
Nc1cccc2[nH]c(C(F)(F)F)nc12 | i | i | 51.6 | i | i | i
CC(C)COC(=O)/C(C#N)=C/c1cn(Cc2ccccc2)c2ccccc12 | i | i | i | i | i | 40.0
COc1ccc(NC(=O)CSc2nnnn2C)cc1S(=O)(=O)N1CCCCC1 | nt | i | nt | i | i | nt
Cc1ccc2nc(N3CC(=O)Nc4ccccc43)nc(-c3ccccc3)c2c1 | 97 | i | i | i | i | i
COc1cc(/C=N/NC(=O)c2cccnc2)ccc1OC(=O)c1ccc([N+](=O)[O-])cc1 | i | i | 58.1 | i | i | i
C[C@@H]1CN(C(=O)c2nc3ccc(Cl)cn3c2CN2CCc3sccc3C2)C[C@H](C)O1 | i | i | i | i | i | i
Cc1ccc([N+](=O)[O-])c(OCc2ncc(Cl)n2C)c1 | nt | i | nt | i | i | nt
COc1ccccc1/C=C/C=N/NC(=O)c1ccccn1 | i | i | i | i | i | i
Cc1ccc(-n2c3c(c(=O)[nH]c2=O)C(NS(=O)(=O)c2ccc(Cl)cc2)(C(F)(F)F)C(=O)N3)cc1 (centres undefined) | i | i | 54 | i | i | i
C=C(C)C(=O)Nc1cccc(C2=NOC3(C2)C[C@@H](C(N)=O)N(C(=O)C2(C)CC2)C3)c1 (some centres undefined) | i | i | 60.5 | i | i | nt
CCCCN(C(=O)C1CCC1)c1c(N)n(CC(C)C)c(=O)[nH]c1=O | nt | i | nt | i | i | nt
Cn1cccc1C(=O)N1CCN(S(=O)(=O)c2ccccc2)CC1 | nt | i | nt | i | i | nt
C[C@@H](CN=[N+]=[N-])CN1CC[C@H](O)CCC1=O | nt | i | nt | i | i | nt
CCCOc1ccc(C2=CSC3=NCCN23)cc1[N+](=O)[O-] | nt | i | nt | i | i | nt
CSc1nccc(Oc2ccc(C#N)cc2)n1 | i | i | i | i | i | i
CC1CN(C(=O)N2c3ccccc3Sc3ccccc32)C(C)CC1=O (centres undefined) | i | i | 70 | i | i | i
O=C(/C=C/c1ccco1)NC(=S)Nc1cccc(-c2nc3ccccc3o2)c1 | 65 | i | nt | i | i | i
Cc1c(Br)c(C(=O)NNC(=O)c2ccc(C(C)(C)C)cc2)nn1C | i | i | i | i | i | nt
O=S(=O)(NC(=NC1CCCCC1)c1ccccc1F)c1ccccc1 | nt | i | nt | i | i | nt
CC(=O)N1CCN(C(=O)c2ccco2)CC1 | nt | i | nt | i | i | nt
COc1ccc(C2NC3=C(CCC3)C3(C#N)C(OC)(OC)N=C(N)C23C#N)cc1 (centres undefined) | i | i | i | i | 31 | i
CCOC(=O)COc1ccc2ccccc2c1/C=C/[N+](=O)[O-] | i | i | i | i | i | i
COc1ccc(N(CC(=O)NCc2ccccc2OC)S(=O)(=O)c2ccc(C)cc2)cc1Cl | nt | i | nt | i | i | nt
SMILES | Mcl1 Bid PPI | MCL1 BIM primary | Mcl1 Noxa PPI | GLD-1 TGE inh | BCLXL inh | Bim-Mcl-1
Cc1ccc(NC(=S)Nc2cccnc2)c(S(=O)(=O)N2CCCCC2)c1 | i | i | i | i | i | i
O=C(NC1CCCCC1)C(c1cccs1)N(C(=O)C(F)(F)F)c1ccccc1 (centres undefined) | i | i | i | i | i | i
COCCNC(=O)CCCCCn1c(=S)[nH]c2ccccc2c1=O | i | i | i | i | i | i
Cc1ccc(-c2nn(-c3ccccc3)cc2C(N)=O)o1 | i | i | 51.1 | i | i | i
CC(=O)c1ccc(NC(=O)C2Cc3ccccc3CN2C(=O)c2ccccc2)cc1 (centres undefined) | i | i | i | i | i | i
NS(=O)(=O)c1cc(C(=O)Nc2ccc3c(c2)OCCCO3)ccc1Cl | nt | i | nt | i | i | nt
CCOc1ccc(S(=O)(=O)NCCC(=O)NCCOc2ccccc2OC)cc1 | nt | i | nt | i | i | nt
Nc1c(Cl)c(Cl)nc(C(=O)N/N=C/c2cccnc2)c1Cl | i | i | i | i | i | nt
Cn1c(=O)c2c(nc(NCc3ccco3)n2CC(O)COc2ccccc2)n(C)c1=O (centres undefined) | i | i | 81.0 | i | i | i
Cc1ccc(/C=C/C(=O)NCc2ccc(S(N)(=O)=O)cc2)o1 | i | nt | 53 | nt | nt | i
COc1cccc(NC(=O)c2ccncc2)c1 | i | i | i | i | i | i
O=C(COC(=O)c1c2c(nc3ccccc13)/C(=C/c1ccco1)CC2)NC1CCCC1 | i | nt | 98 | nt | nt | i
CC(=O)c1sc2nc(-c3cccs3)ccc2c1N | i | i | 74 | i | i | i
O=C(Cc1ccccc1)NCC(=O)OC(c1ccccc1)c1ccccc1 | i | i | i | i | i | i
CCOc1cccc(C(=O)Nc2ccc3ccccc3c2)c1 | nt | i | nt | i | i | nt
COc1ccc(C(=O)NC(=S)SCC(=O)O)cc1 | i | i | i | i | i | nt
O=c1c(C(c2c(O)nc3n(c2=O)CCS3)c2cccc3ccccc23)c(O)nc2n1CCS2 | i | i | 53 | i | i | i
CCCCC(C(=O)OCC)C(N)Cc1ccc(F)cc1 (centres undefined) | i | i | i | i | i | 98
CN(Cc1cccc(F)c1)C(=O)c1ccc2c(=O)n3c(nc2c1)CCC3 | nt | i | nt | i | i | nt
COc1ccccc1/C=N/N1C(=O)c2cccc3cccc(c23)C1=O | i | i | i | i | 43 | i
CC(/C=C/c1ccco1)=N\NC(=O)c1cc(C)[nH]n1 | i | i | 77.8 | i | i | i
COc1ccccc1NC(=O)c1ccccc1NS(C)(=O)=O | i | i | i | i | i | i
Cc1[nH]nc2c1C1(CCN(Cc3ccccc3)CC1)C(C#N)=C(N)O2 | i | i | i | i | 40.3 | i
COC(=O)C1=C(O)/C(=C\c2ccc(CNS(=O)(=O)c3ccc(Cl)cc3)o2)N=C1C | i | i | i | i | i | i
O=C(Nc1nc(-c2ccccn2)cs1)c1ccc(Cl)s1 | i | i | i | i | i | i
Cc1oc2c(cc(NS(=O)(=O)c3ccc4c5c(cccc35)C(=O)N4)c3ccccc32)c1C(=O)OC(C)C | i | i | i | i | i | i
O=C1Nc2cc(Cl)cnc2N2CCCC12 (centres undefined) | i | 43.0 | 59.7 | i | 35.7 | i
O=c1c(C(c2ccc(O)cc2)c2c(O)nc3n(c2=O)CCCS3)c(O)nc2n1CCCS2 | i | i | 52 | i | i | i
